Among all 650,000 compounds or so, about 6,800 (1%) were called active. This excerpt belongs to a sample that is enriched for actives. Values without a mark were called inactive. Rule as the data show it: active = activation above about 4.9%; inactive = the rest.

Sequence of G-protein coupled receptor 151 (Homo sapiens) (Q8TDV0 whole entry, looked up): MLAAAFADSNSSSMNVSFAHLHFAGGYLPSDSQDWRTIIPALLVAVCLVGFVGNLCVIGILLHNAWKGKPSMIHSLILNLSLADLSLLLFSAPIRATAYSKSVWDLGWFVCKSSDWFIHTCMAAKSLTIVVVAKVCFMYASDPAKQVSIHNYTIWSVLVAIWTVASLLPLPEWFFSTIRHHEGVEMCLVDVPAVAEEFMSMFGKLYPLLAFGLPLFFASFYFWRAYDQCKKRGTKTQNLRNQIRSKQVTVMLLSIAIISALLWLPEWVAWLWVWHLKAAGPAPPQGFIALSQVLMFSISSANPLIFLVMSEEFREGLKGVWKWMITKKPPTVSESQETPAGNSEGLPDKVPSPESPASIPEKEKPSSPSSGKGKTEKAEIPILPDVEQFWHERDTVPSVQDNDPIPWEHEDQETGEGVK

This assay has as its target G-protein coupled receptor 151 (Homo sapiens) (UniProt Q8TDV0). Kind of assay: activates the human receptor GPR151, primary screen, cell-based, PathHunter beta-arrestin, luminescence (AID 1508602).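 Also: 0% = median of compound wells and 100% = cells with positive control.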 The settings on record: PathHunter beta-arrestin GPR151 cells, at 11.2 µM, hits give high values.
As for `O=C(O)C1C2CC3CC(C2)CC1(n1ncc(NC2CCCC2)c(Cl)c1=O)C3` (stereo not given), the activation is 1.35%.

In the case of `Cc1ccc(Cc2nc[nH]c2C)cc1`, the activation was 0.705%.

As for `COc1cc(NC(=O)CCc2nc(C3=CCN(C)CC3)no2)cc(OC)c1OC`, the activation is -0.399%.

Regarding `O=C(Cc1cccs1)N1CCN(Cc2nnnn2-c2ccc(F)cc2)CC1`, the activation is 1.07%.

For `CCOC(=O)C1=C(N)Oc2n[nH]c(C)c2C12C(=O)Nc1ccc(Br)cc12` (stereo not given), the activation is 0.383%.

On to `COc1ccccc1N1C(=O)NC(=O)/C(=C\c2ccc(Cl)cc2Cl)C1=O`, for which the activation was 0.657%.

Take `COc1ccccc1N1CCN(C(CNC(=O)Oc2ccccc2)c2cccnc2)CC1` (stereo not given): the activation is 9.52% (active).

Turning to `COc1cc(/C=C2\C(=O)NC(=O)N(c3ccccc3)C2=O)ccc1O`, the activation was 8.77% (active).

For the compound `Cc1cc(Cl)ccc1C(=O)C1CCCN(Cc2ncc[nH]2)C1` (stereo not given), the activation is -0.596%.

As to `COc1ccc(CCNCc2ccc(O)cc2)cc1`, the activation is 1.2%.

In the case of `COc1cc(Br)cc(CN2CC3CC(C2)c2cccc(=O)n2C3)c1O` (stereo not given), the activation was -0.476%.

`O=C(NCC(c1cccnc1)N1CCN(c2ccccc2)CC1)Oc1ccccc1` (stereo not given): the activation is 0.68%.

`O=c1cccc2n1CC1CC2CN(Cc2ccc(F)cc2)C1` (stereo not given): the activation is 1.89%.

In the case of `C=CCN1C(=O)NC(=O)/C(=C/c2ccc(O)c(OC)c2)C1=O`, the activation is -0.157%.

As for `C=CCOC(=O)C1=C(C)OC(N)=C(C(=O)OCC)C12C(=O)N(CC=C)c1ccccc12` (stereo not given), the activation is -0.446%.

For `COc1ccccc1N1CCN(Cc2cccc(O)c2)CC1`, the activation is 0.277%.

As for `CCOC(=O)C1=C(N)OC2=C(C(=O)CCC2)C12C(=O)Nc1ccc(Br)cc12` (stereo not given), the activation was 9.15% (active).

In the case of `CC(C)c1ccc(NC(=O)c2cc3cccnc3n(Cc3ccc(F)cc3)c2=O)cc1`, the activation was 1.47%.

Regarding `CC[n+]1c(/C=C/C=C2\N(C)c3ccccc3C2(C)C)n(-c2ccccc2)c2ccc(Cl)cc21`, the activation is 5.9% (active).

Turning to `CCOC(=O)C1=C(C)OC(N)=C(C(=O)OC)C12C(=O)Nc1ccc(Br)cc12` (stereo not given), the activation is -0.299%.
